# GLP1R ag: qHTS of GLP-1 Receptor Agonists; HEK293 GLP-1R CRE-luciferase, luminescence, 4-6 h; cells express a hypersensitive GLP-1R form; Potency, µM (series often up to 45.6 µM), actives largely listed as activators; 0.007% of 380,000 active
# Target sequence (P43220 whole entry, looked up): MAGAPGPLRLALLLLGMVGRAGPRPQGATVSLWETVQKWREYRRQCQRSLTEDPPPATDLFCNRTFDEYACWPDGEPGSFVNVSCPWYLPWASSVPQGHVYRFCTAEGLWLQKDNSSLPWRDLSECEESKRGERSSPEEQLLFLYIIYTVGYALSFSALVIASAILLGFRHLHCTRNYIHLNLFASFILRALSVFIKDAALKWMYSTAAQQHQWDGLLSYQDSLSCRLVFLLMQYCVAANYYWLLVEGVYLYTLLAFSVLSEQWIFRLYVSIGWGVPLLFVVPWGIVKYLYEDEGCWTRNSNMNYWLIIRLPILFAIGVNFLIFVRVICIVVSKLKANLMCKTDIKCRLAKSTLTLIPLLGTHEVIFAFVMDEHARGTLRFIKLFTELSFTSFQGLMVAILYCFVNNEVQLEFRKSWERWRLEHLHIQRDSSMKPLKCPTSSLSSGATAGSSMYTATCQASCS
# GLP1R cytotox: qHTS of GLP-1 Receptor Inverse Agonists: Cytotox Screen | HEK293 cAMP-luciferase reporter cells, luminescence, 24 h | Potency, µM (highest dose often 38.3 µM), usual class: inhibitors | 0.13% of 410,000 active;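 also: loss of luciferase light is scored as toxicity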
#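 To flag toxic compounds, the library was rerun on cells for 24 hr at 37 deg C and 5% CO2. Viability-linked luminescence was captured 12 min after adding luciferase detection reagent.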
# GLP-1R inv ag: qHTS of GLP-1 Receptor Inverse Agonists (Inhibition Mode). Glucagon-like peptide 1 receptor (Homo sapiens), P43220. HEK293 GLP-1R CRE-luciferase, luminescence, 24 h; GLP-1R form is constitutively active. Potency, µM (series often up to 38.3 µM), most hits filed as inhibitors. 1.6% of 410,000 active. AID 624417, 2012; also: nearly all actives have a fitted effect of over 55% in size
#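 Stable HEK293 clone (constitutively active GLP-1R + cAMP-response luciferase); 200 cells/uL plated, 12 h pre-culture, compound 24 hr, 37 deg C/5% CO2; detection reagent 12 min RT; luminescence.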
# IDH1 R132H inh: qHTS for Inhibitors of mutant isocitrate dehydrogenase 1 (IDH1): qHTS. Isocitrate dehydrogenase [NADP] cytoplasmic (Homo sapiens), O75874. IDH1-R132H enzyme, NADPH consumption, diaphorase/resazurin fluorescence. Potency, µM (titrated, usually from 76.6 µM), hits mostly inhibitors. 0.093% of 390,000 active. AID 602179, 2012; also: nearly all actives have a fitted effect of over 65% in size
#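 IDH1-R132H (0.5 ug/mL dispensed) in pH 7.5 Tris buffer was preincubated 30 min with compound, then given a substrate mix of 0.016 mM NADPH and 2 mM alpha-KG for 80 min at room temperature; remaining NADPH was read by diaphorase/resazurin fluorescence.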
# TrxR1 substrate: qHTS Assay for Substrates of Mammalian Selenoprotein Thioredoxin Reductase 1 (TrxR1): qHTS; Thioredoxin reductase 1, cytoplasmic (Rattus norvegicus), O89049; purified TrxR1 substrate turnover, NADPH consumption readout; Potency, µM (titrated, usually from 114 µM); 0.01% of 390,000 active; AID 588456, 2011; also: nearly all actives have a fitted effect of over 50% in size
#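 Rat TrxR1, dispensed at 90 nM, was prereduced with 400 uM NADPH (final) for 5 min at ~22 deg C, then incubated with compound 15 min before 400 uM selenite. A first-read NADPH fluorescence drop versus no-compound background flagged substrates.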
# rTrxR1 inhibitor: qHTS Assay for Inhibitors of Mammalian Selenoprotein Thioredoxin Reductase 1 (TrxR1): qHTS; AID 588453, 2011; 1% of 390,000 active; recombinant rTrxR1, NADPH fluorescence consumption, selenite substrate; Potency, µM (top dose mostly 114 µM), usual class: inhibitors; Thioredoxin reductase 1, cytoplasmic (Rattus norvegicus), O89049; also: nearly all actives have a fitted effect of over 65% in size
#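 Rat TrxR1 (90 nM in the dispensed reagent) was pre-reduced with 400 uM NADPH for 5 min at room temperature, then incubated with compound for 15 min. After 400 uM selenite was added, NADPH fluorescence (Ex 340/Em 450 nm) was followed for 8 min.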
# Numbers stand for hits; . = inactive; ? = inconclusive; / = no result given; [ ] = dose if it differs, or a comment. Most compounds without a hit are left out; they make up all but 2.7% or so of the library. Calls follow the shape of the dose curve; as a rule, active = well fitted curve in the direction sought with a large enough effect; inconclusive = small, poorly fitted or top-dose-only effect, or another doubt; inactive = no such curve, though single readings can be large; an effect the other way counts as inactive or inconclusive.
SMILES,GLP1R ag,GLP1R cytotox,GLP-1R inv ag,IDH1 R132H inh,TrxR1 substrate,rTrxR1 inhibitor
O=C(/C=C/c1ccccc1[N+](=O)[O-])N1CCCCC1,.,.,.,.,.,.
CC(C)COc1ccc(C(=O)Nc2onc3c2CCCC3)cc1,/,.,?,.,.,.
CCN(Cc1ccc2c(c1)OCO2)C(=O)/C=C/c1cccc(Br)c1,.,.,?,.,.,.
COc1ccc(/C=N/NC(=O)c2cccc(C(=O)N/N=C/c3ccc(OC)cc3)n2)cc1,.,.,.,.,.,50µM
COc1ccc(CNC(=O)C(c2ccc(C)o2)N(C(=O)c2csnn2)c2ccc(C(C)C)cc2)cc1 (configuration not stated),.,.,10µM,.,.,.
CCCOc1ccc(C(=O)N(Cc2ccc(Cl)cc2)Cc2ccco2)cc1,/,.,?,/,.,.
C[C@@H]1CCCCO[C@@H](CN(C)Cc2ccc(Cl)c(Cl)c2)[C@@H](C)CN([C@H](C)CO)C(=O)c2cc(NC(=O)CCC(F)(F)F)ccc2O1,.,.,2.8µM,.,/,/
COc1cccc(O)c1CN1CCCC(C(=O)c2cccc(C(F)(F)F)c2)C1 (configuration not stated),.,?,13µM,.,.,.
COc1cc(NS(=O)(=O)c2ccc(NC(=S)NC(=O)c3ccco3)cc2)ncn1,.,.,.,.,.,.
COc1cc2nc(CC(O)c3nc4cc(OC)c(OC)cc4[nH]3)[nH]c2cc1OC (configuration not stated),/,/,/,/,.,.
CN(C)CCNC(=O)c1coc(=O)c(Br)c1,.,.,.,.,.,.
CC(=O)N1CCN(c2csc3ccc(Cl)cc3c2=O)CC1,/,.,.,.,.,.
NC(=O)CC(NC(=O)c1ccc(Br)cc1)c1ccc(N2CCCCCC2)c([N+](=O)[O-])c1 (configuration not stated),.,.,11µM,.,.,.
CCOC(=O)c1cc(-c2ccc(F)cc2)n(CCC(=O)NCc2ccccc2OC)c1C,/,.,?,.,.,.
CCOc1ccc(NC(=O)NCCc2c(C)nn(C)c2C)cc1,/,.,.,.,.,.
Cc1ccnc(NC(=S)NC(=O)/C=C/c2ccccc2)c1,.,.,.,.,.,.
CCOC(=O)c1c(NC(=O)C(C)NCc2ccco2)sc2c1CCC(C)C2 (configuration not stated),.,?,4µM,.,.,.
CCCn1c(CN2CCN(C(=O)c3ccco3)CC2)nc2cc(S(=O)(=O)N(C)C)ccc21,.,.,.,.,.,20µM
CC(=O)c1ccc(OCCCC(=O)Nc2ccc(C)c(S(=O)(=O)N3CCCCC3)c2)cc1,.,.,11.2µM,.,.,.
CCc1nnc(SCc2ccc(OC)cc2)c2cc3sc(C)cc3n12,/,.,.,.,.,.
O=C1[C@@H]2Cc3c([nH]c4ccccc34)C(c3ccccc3)N2C(=O)CN1C1CC1 (some centres not stated),.,.,.,.,.,.
Cc1ccccc1C(=O)Nc1ccc(Br)cn1,.,.,.,.,.,.
CN1CCC(n2[nH]c(-c3ccccc3)c(Cc3ccccc3)c2=O)CC1,.,.,11µM,.,.,.
FC(F)(F)c1nc(N2CCCC2)ncc1-c1nnnn1-c1ccc(Cl)cc1,.,.,7.1µM,.,.,.
CN(C)c1cccc(N(C)C)c1CNC(=O)NC(=O)c1c(F)cccc1F,.,.,10µM,.,.,.
SMILES,GLP1R ag,GLP1R cytotox,GLP-1R inv ag,IDH1 R132H inh,TrxR1 substrate,rTrxR1 inhibitor
CCN(CC)c1nc(NC2CCN(C)CC2)c2cc(OC)c(OC)cc2n1,/,/,/,/,.,.
O=C(CN1C(=O)NC(c2ccccc2)(c2ccccc2)C1=O)NCc1ccccc1,.,.,?,.,.,.
C[C@H]1CN([C@@H](C)CO)C(=O)Cc2cc(NC(=O)CCN3CCOCC3)ccc2O[C@@H]1CN(C)Cc1ccc(Oc2ccccc2)cc1,.,.,?,.,.,.
COc1ccccc1-c1csc(C(O)c2cccc(Cl)c2)n1 (configuration not stated),.,.,?,/,/,/
CCOC(=O)C1CCN(C(c2ccc(OCC)cc2)c2c(O)cc(C)n(CCOC)c2=O)CC1 (configuration not stated),/,.,.,.,.,25.1µM
COC(=O)c1c(NC(=O)/C=C/c2ccc(OC)c(OC)c2)sc2c1CCC2,/,.,.,.,.,.
Fc1ccc(CNc2ncnc3onc(-c4ccc(F)cc4)c23)cc1,.,.,.,.,.,.
Cc1ccc2c(CC(=O)Nc3ccc(S(=O)(=O)N4CCCCC4)cc3)coc2c1,/,.,?,.,.,.
CCCC(=O)NC(c1ccco1)c1cc(Cl)c2cccnc2c1O (configuration not stated),.,.,?,.,.,.
O=C1CC(N2CCC(c3nc4ccccc4o3)CC2)C(=O)N1c1ccc(Cl)c(C(F)(F)F)c1 (configuration not stated),.,.,.,.,.,18µM
CN1\C(=C/C=C/C=C/C=[N+](C)C)C(C)(C)c2ccccc21,.,.,?,46µM,.,?
Cc1cc(N2CCN(Cc3nc(-c4ccc(Cl)cc4)oc3C)CC2)cc(C)n1,.,?,1µM,.,.,.
COc1cccc(-c2nnc(SCC(=O)N3CC(C)CC(C)C3)o2)c1 (configuration not stated),.,.,11.2µM,.,.,.
COc1ccc2c(c1)CC/C2=N\OC(=O)c1ccccc1OC,.,10µM,.,.,.,.
COc1ccccc1NC(=O)C1=C(C)Nc2nc(SCc3cc(C)ccc3C)nn2C1c1ccccc1 (configuration not stated),/,.,.,.,.,.
COc1cccc(NC(=O)/C=C/c2ccco2)c1,.,.,.,.,.,.
CC(=O)c1sc(NC(=O)c2c(-c3ccccc3)c(-c3ccccc3)nn(C)c2=O)nc1C,/,.,?,.,.,.
Cc1cc(NS(=O)(=O)c2ccc(NC(NC(=O)C(C(F)(F)F)C(F)(F)F)(C(F)(F)F)C(F)(F)F)cc2)no1,.,.,.,.,.,10µM
C/C(=N\NC(=S)Nc1cccc(C)c1)c1cccc(N)c1,.,?,.,.,.,.
COc1cccc2c1NC(C(=O)O)C1CC=CC21 (configuration not stated),.,.,.,.,.,13µM
Nc1ccc(-c2nc3c(Cl)c(N)ccc3[nH]2)cc1,.,.,.,.,.,79µM
CCCN(CC(=O)Nc1ccccc1OC)C(=O)CC1CCCC1,.,.,8.9µM,.,.,.

# Bioassay records deposited in PubChem BioAssay by National Center for Advancing Translational Sciences (NCATS).
